The source of these data is PubChem BioAssay (NCATS).

Each structure is given as a SMILES string. A number with no mark means an inactive call. Inconclusive results are not listed. Activity calls are given as the source filed them. Unless noted, calls come from the whole dose curve; as a rule, active = well fitted inhibition curve with a large enough effect; inconclusive = small, poorly fitted or top-dose-only effect; inactive = flat fitted curve, though single readings scatter.

Assay [1] can be described thus: Drug repurposing screens with cells derived from glioblastoma tumor samples (AID 1345199). For activity, negative = cell killing: % is set by controls: 0 for no effect and ±100 for the full control effect. Note: nearly all actives have a fitted effect of over 40% in size. Note: potency is the fitted concentration of half-maximal effect. As to conditions: GBM patient neurospheres viability, ATP luminescence, 48 h. The method, boiled down:
(§1)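 Primary testing used CD133+ neurospheres from four GBM patients, seven concentrations, 48 h exposure and ATP-based viability; confirmation added three slower-growing patient lines.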

Assay [2] deals with astro (control astrocytes). The assay is described as above. To be noted: viability, ATP luminescence, 48 h; series mostly up to 45.9 µM. The method, boiled down:
as §1

Assay [3] deals with Nuclear receptor subfamily 1 group I member 2 (Rattus norvegicus) (UniProt Q9R1A7). Nature of the assay: qHTS assay for small molecule activators of the rat pregnane X receptor (rPXR) signaling pathway (AID 651751; call rule not given here; note: 0% is about no effect). To be noted: rPXR reporter cells, luciferase (One-Glo), 24 h.
The nature of assay [4]: qHTS assay for small molecule activators of the human pregnane X receptor (PXR) signaling pathway (AID 720659; call rule not given here; note: 0% is about no effect). To be noted: DPX-2 HepG2 CYP3A4-luciferase, 24 h; series mostly up to 92.3 µM. A general note: Quantitative high-throughput screening tests each substance at several concentrations.
Setting [5] is: at 45.9 µM (top of the series), tumour line B.
Where [6] appears, read: at 45.9 µM (top of the series), tumour line D.
Setting [7] is: at 46.1 µM (top of the series), tumour line C.
Setting [8] is: at 46 µM (top of the series), tumour line A.

Nuclear receptor subfamily 1 group I member 2 (Rattus norvegicus), sequence (Q9R1A7 whole entry, looked up): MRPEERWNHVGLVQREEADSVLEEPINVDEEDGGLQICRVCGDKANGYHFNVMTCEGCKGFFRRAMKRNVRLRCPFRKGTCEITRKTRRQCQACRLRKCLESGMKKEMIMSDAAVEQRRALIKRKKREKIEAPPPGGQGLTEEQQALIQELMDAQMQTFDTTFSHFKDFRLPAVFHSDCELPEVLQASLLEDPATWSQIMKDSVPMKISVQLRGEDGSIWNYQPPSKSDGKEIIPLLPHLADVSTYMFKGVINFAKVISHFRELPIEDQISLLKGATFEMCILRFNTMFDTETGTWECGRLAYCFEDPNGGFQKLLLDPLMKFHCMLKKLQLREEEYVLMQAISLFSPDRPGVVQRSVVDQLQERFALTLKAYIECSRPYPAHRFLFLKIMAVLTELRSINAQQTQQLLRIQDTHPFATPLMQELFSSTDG

For the molecule `C=CCCCCCCCCC(=O)OC`, the activity, negative = cell killing in assay [1] (setting [5]) was -4.31%; in assay [1] (setting [6]) it was -1.83%; in assay [1] (setting [7]), 7.19%. Besides, in assay [2], the Potency entry is “inactive”.
For `NC(=O)[C@@H]1C[C@]2(NC(=O)NC2=O)c2cc(F)ccc2O1`, in that order: -9.48%, 3.75%, -17.3% and “inactive”.
For `CC1CC(O)CC(C)(C)C1` (stereo unspecified) the same measures were -5.77%, -9.42%, -22% and “inactive”.
With `CO`, the activity, negative = cell killing in assay [1] (setting [5]) is -8.56%; in assay [1] (setting [6]), -4.99%; in assay [1] (setting [8]) it was -10.2%; in assay [1] (setting [7]), -11.6%. In addition, the Potency result in assay [2] is “inactive”. In addition, the max response in assay [3] is 4.07%. In addition, in assay [4], the result was inactive.
Consider `O=C(O)COc1ccccc1/C=N/NC(=O)c1ccncc1`, for which the activity, negative = cell killing in assay [1] (setting [5]) is -7.55%; in assay [1] (setting [6]), 5.85%; in assay [1] (setting [7]), -10.4%. In addition, in assay [2], the Potency entry was “inactive”.
For `[O]=[Bi][O]C(=O)[O][Bi]=[O]` the same measures were -5.84%, -17.8%, 0.454% and “inactive”.
For the molecule `CO/N=C(\C(=O)N[C@@H]1C(=O)N2C(C(=O)[O-])=C(C[n+]3cccc4c3CCC4)CS[C@H]12)c1csc(N)n1`, the activity, negative = cell killing in assay [1] (setting [5]) is -11.7%; in assay [1] (setting [6]), -9.09%. The Potency in assay [1] (tumour line C) is 23.1 µM (active). Besides, the Potency result in assay [2] was “inactive”.
On to `CC(C)Cc1ccc([C@@H](C)C(=O)NS(C)(=O)=O)cc1`, for which the activity, negative = cell killing in assay [1] (setting [5]) was -10.5%; in assay [1] (setting [6]), -14.1%; in assay [1] (setting [7]), -23.4%. Also, the Potency entry in assay [2] is “inactive”.
For `CCCCC[C@H](O)/C=C/[C@H]1[C@H](O)CC(=O)[C@@H]1C/C=C\CCCC(=O)O`, in that order: -2.11%, -17.7%, -15.8% and “inactive”.
With `C[Si](C)(C)O[Si](C)(C)C`, the activity, negative = cell killing is -9.61% in assay [1] (setting [5]), -4.16% in assay [1] (setting [6]), -2.42% in assay [1] (setting [8]) and -22.1% in assay [1] (setting [7]). Also, the max response in assay [3] was -0.472%. In addition, the result in assay [4] was inactive.
`Cc1nc(NS(=O)(=O)c2ccc(N)cc2)nc(C)c1Br`: the activity, negative = cell killing was -13% in assay [1] (setting [5]), -4.79% in assay [1] (setting [6]) and -28.7% in assay [1] (setting [8]). For the same molecule, in assay [2], the Potency entry is “inactive”.
For the molecule `O=C(O)COc1ccc(CCNS(=O)(=O)c2ccccc2)s1`, the results for the activity, negative = cell killing in assay [1] (setting [5]), in assay [1] (setting [6]) and in assay [1] (setting [7]) were -8.15%, -13.5% and -21.9%, respectively. Besides, the Potency entry in assay [2] is “inactive”.
Regarding `O=P(O)(O)OP(=O)(O)O`, the activity, negative = cell killing was -12.9% in assay [1] (setting [5]), -11% in assay [1] (setting [6]) and -5.23% in assay [1] (setting [7]). The Potency result in assay [2] was “inactive”.
Take `O=P(O)(O)O`: the activity, negative = cell killing in assay [1] (setting [5]) was 9.14%; in assay [1] (setting [6]) it was -2.27%; in assay [1] (setting [8]), -6.51%; in assay [1] (setting [7]), 0.794%. In addition, the max response in assay [3] is -0.433%. Moreover, in assay [4], the molecule was classed as inactive.
Consider `CN1C(C(=O)Nc2ccccn2)C(=O)c2sc(Cl)cc2S1(=O)=O` (stereo unspecified), for which the activity, negative = cell killing was -14.7% in assay [1] (setting [5]), -14% in assay [1] (setting [6]) and -4.03% in assay [1] (setting [7]). Also, in assay [2], the Potency result was “inactive”.
For `CNC(=O)[C@H](Cc1c[nH]c2ccccc12)NC(=O)[C@@H](CC(=O)NO)CC(C)C`, in that order: -23.5%, -19.3%, -23.8% and “inactive”.
`O=P(O)(O)OP(=O)(O)OP(=O)(O)O`: the activity, negative = cell killing in assay [1] (setting [5]) was -10.9%; in assay [1] (setting [6]) it was -30.2%; in assay [1] (setting [7]), -5.26%. The Potency result in assay [2] was “inactive”.
As for `CNC(=O)OCc1cccc(COC(=O)NC)n1`, the activity, negative = cell killing was -20.8% in assay [1] (setting [5]), 4.88% in assay [1] (setting [6]) and -25.4% in assay [1] (setting [8]). Moreover, the Potency result in assay [2] is “inactive”.
`Cc1ccc(C(C)(C)c2ccc(C)cc2)cc1`: the activity, negative = cell killing in assay [1] (setting [5]) was -5.24%; in assay [1] (setting [6]), -1.07%; in assay [1] (setting [7]), -10.1%. For the same molecule, the Potency entry in assay [2] was “inactive”.
Consider `C#C[C@]1(O)CC[C@H]2[C@@H]3CCC4=C(CCC(=O)C4)[C@H]3CC[C@@]21C`, for which the activity, negative = cell killing in assay [1] (at 20 µM (top of the series), tumour line C) was -4.47%; in assay [1] (at 21.2 µM (top of the series), tumour line B) it was -8.06%; in assay [1] (at 21.2 µM (top of the series), tumour line D), -3.97%. Also, in assay [2], the Potency result was “inactive”.
For `NC(N)=NCC1COc2ccccc2O1` (stereo unspecified), the activity, negative = cell killing in assay [1] (setting [5]) is -11.5%; in assay [1] (setting [6]) it was -28.1%. For the same molecule, the Potency in assay [1] (tumour line A) was 35.5 µM (active). Moreover, the Potency entry in assay [2] is “inactive”.
As to `CCN(CC)C(=O)[C@]1(c2ccccc2)C[C@@H]1CN`, the activity, negative = cell killing was -4.91% in assay [1] (setting [5]), -13.9% in assay [1] (setting [6]) and -22.9% in assay [1] (setting [7]). In addition, in assay [2], the Potency entry is “inactive”.
For `COc1ccc(-c2noc(CC(=O)O)c2-c2ccc(OC)cc2)cc1`, in that order: -13.4%, -6.66%, -18% and “inactive”.
For `NC(=O)[C@H]1O[C@@H](O)[C@H](O)[C@@H](O)[C@@H]1O`, in that order: -7.58%, -15.7%, -23.5% and “inactive”.
For `OC[C@H]1O[C@@H](O[C@H]2[C@H](O)[C@@H](O)[C@H](O)O[C@@H]2CO)[C@H](O)[C@@H](O)[C@@H]1O` the same measures were -9.2%, 6.26%, -13.5% and “inactive”.
With `CC(C)(C)NCC(O)c1ccc(O)c(CO)n1` (stereo unspecified), the results for the activity, negative = cell killing in assay [1] (setting [5]), in assay [1] (setting [6]) and in assay [1] (setting [7]) were -4.38%, 7.95% and -15%, respectively. Moreover, in assay [2], the Potency result was “inactive”.
